Among the test systems are NCI-H23 lung; NCI-H226 lung; NCI-H322M lung; HOP-62 NSCLC; NCI-H460 lung; HOP-92 NSCLC; NCI-H522 lung; A549/ATCC NSCLC; 786-0 renal; COLO 205 colon; DU-145 prostate; K-562 leukemia; MALME-3M melanoma; MDA-MB-231 breast; RXF 393 renal; SF-268 CNS; SF-295 CNS; SF-539 CNS; UACC-257 melanoma; M14 melanoma.
Assay in all cases: NCI-60 one-dose screen, 48 h (100 = growth as untreated, 0 = no growth, -100 = all killed)
Holding throughout (conditions): 10 µM unless noted

Compounds without any hit were thinned out: in the full panel of roughly 83,000, 20% have a hit.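 Cell lines were cultured in 96-well plates, exposed to a single compound concentration, and assessed for percent growth 48 hours later.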 A number with no mark means an inactive call. Active and inactive are the calls of the source. The calls were made as follows: active = growth percent below 10; inactive = the rest.

For `C#CCOc1cccc(-c2ncc3cc(NC(=O)CCl)ccc3n2)c1`, the growth in the experiment with NCI-H23 lung is -13.8% (active); with NCI-H226 lung, 2.41% (active); with NCI-H322M lung, 69.4%; in the experiment with HOP-62 NSCLC, -5.99% (active); with NCI-H460 lung it was 27.8%; with HOP-92 NSCLC, 14.2%. Further, the growth in the experiment with NCI-H522 lung is -72.2% (active); in the experiment on A549/ATCC NSCLC, 73.4%; in the experiment with 786-0 renal, -81.4% (active); in the experiment with COLO 205 colon, -77.7% (active); in the experiment with DU-145 prostate, -73.1% (active); in the experiment on K-562 leukemia it was 2.16% (active). In addition, the growth in the experiment with MALME-3M melanoma is -69% (active); with MDA-MB-231 breast it was -10.3% (active); in the experiment on RXF 393 renal, -86.3% (active); in the experiment with SF-268 CNS it was -41.8% (active); in the experiment on SF-295 CNS, 69.4%; with SF-539 CNS, -25.9% (active). The growth in the experiment on UACC-257 melanoma is 62%; with M14 melanoma it was -45.9% (active).

In the case of `O=C(O)c1cccc(N/C=C/C(=O)c2cc3cc(Br)ccc3oc2=O)c1`, the growth was 98.1% with NCI-H23 lung; 94.6% in the experiment with NCI-H226 lung; 100% in the experiment with NCI-H322M lung; 93.7% with HOP-62 NSCLC; 97% in the experiment with NCI-H460 lung; 103% in the experiment on HOP-92 NSCLC. Moreover, the growth is 91.8% in the experiment on NCI-H522 lung; 92.4% in the experiment on A549/ATCC NSCLC; 99.4% in the experiment with 786-0 renal; 110% in the experiment with COLO 205 colon; 108% in the experiment on DU-145 prostate; 119% in the experiment on K-562 leukemia. Besides, the growth in the experiment with MALME-3M melanoma was 104%; in the experiment on MDA-MB-231 breast, 93.6%; in the experiment with RXF 393 renal, 107%; in the experiment with SF-268 CNS, 90.4%; in the experiment with SF-295 CNS it was 104%; in the experiment on SF-539 CNS, 96%. The growth is 99.2% in the experiment on UACC-257 melanoma and 94.2% in the experiment on M14 melanoma.

As for `CC(C)[C@@]12C[C@@H](OC(=O)COC(=O)c3ccccc3)[C@@](C)(O1)[C@@H]1CC[C@@H](C)[C@H]1[C@@H]2OC(=O)/C=C/c1ccccc1`, the growth in the experiment with NCI-H23 lung was 90.1%; with NCI-H226 lung, 64.4%; in the experiment on NCI-H322M lung, 87%; in the experiment with HOP-62 NSCLC, 89.5%; in the experiment on NCI-H460 lung, 95.3%; with HOP-92 NSCLC, 76.9%. Also, the growth with NCI-H522 lung was 80.9%; in the experiment on A549/ATCC NSCLC, 80.9%; in the experiment on 786-0 renal, 68.7%; in the experiment with COLO 205 colon, 108%; in the experiment on DU-145 prostate, 101%; with K-562 leukemia, 75.4%. Also, the growth in the experiment on MALME-3M melanoma is 106%; in the experiment with MDA-MB-231 breast, 86.3%; in the experiment with RXF 393 renal it was -2.22% (active); in the experiment on SF-268 CNS, 63.4%; in the experiment with SF-295 CNS, 94.5%; in the experiment with SF-539 CNS it was 95.4%. For the same compound, the growth was 95.3% with UACC-257 melanoma and 104% in the experiment with M14 melanoma.

Take `CCOC(=O)C1=C(c2ccccc2)N=c2s/c(=C/c3ccc(Br)cc3)c(=O)n2C1c1ccc(O)cc1` (stereo not given): the growth in the experiment on NCI-H23 lung was 95.4%; in the experiment with NCI-H226 lung it was 86.6%; in the experiment with NCI-H322M lung it was 91.9%; with HOP-62 NSCLC, 105%; in the experiment on NCI-H460 lung it was 94.1%; in the experiment with HOP-92 NSCLC, 71.2%. Also, the growth with NCI-H522 lung was 87.9%; in the experiment with A549/ATCC NSCLC it was 80.2%; in the experiment with 786-0 renal, 77.4%; in the experiment on COLO 205 colon it was 118%; with DU-145 prostate, 95.5%; in the experiment on K-562 leukemia, 77.6%. Besides, the growth in the experiment on MALME-3M melanoma is 94.3%; in the experiment on MDA-MB-231 breast, 81.6%; in the experiment on RXF 393 renal it was 102%; in the experiment on SF-268 CNS, 83.8%; with SF-295 CNS, 95.6%; in the experiment with SF-539 CNS, 97.9%. Further, the growth in the experiment on UACC-257 melanoma was 86.9%; with M14 melanoma it was 87.2%.

As for `CCCCc1oc2ccccc2c1C(=O)c1ccc(O)cc1`, the growth was -5.52% (active) with NCI-H23 lung; 92.8% with NCI-H226 lung; 85.1% in the experiment on NCI-H322M lung; 79.3% in the experiment on HOP-62 NSCLC; 84.4% in the experiment on NCI-H460 lung; 68.2% in the experiment with HOP-92 NSCLC. In addition, the growth with NCI-H522 lung is 66.7%; in the experiment on A549/ATCC NSCLC, 76.6%; with 786-0 renal, 79.5%; in the experiment with COLO 205 colon it was 118%; in the experiment with DU-145 prostate it was 101%; in the experiment on K-562 leukemia it was 37.8%. The growth is 85.4% in the experiment on MALME-3M melanoma; 79.1% in the experiment with MDA-MB-231 breast; 72.7% with RXF 393 renal; 94.2% in the experiment with SF-268 CNS; 175% with SF-295 CNS; 82.5% with SF-539 CNS. The figures for the growth in the experiment with UACC-257 melanoma and in the experiment on M14 melanoma were 76.8% and 92.2%, respectively.

Turning to `CC1(C)O[C@H]2OC3CCC(=O)CC3(O)[C@H]2O1` (stereo not given in full), the growth in the experiment on NCI-H23 lung was 99.2%; with NCI-H226 lung, 102%; in the experiment with NCI-H322M lung, 101%; in the experiment with HOP-62 NSCLC it was 95.8%; with NCI-H460 lung, 101%; with HOP-92 NSCLC, 79.8%. Also, the growth is 92.4% with NCI-H522 lung; 95.9% in the experiment on A549/ATCC NSCLC; 99.5% with 786-0 renal; 105% in the experiment with COLO 205 colon; 107% with DU-145 prostate; 94.8% in the experiment on K-562 leukemia. The growth with MALME-3M melanoma is 104%; with MDA-MB-231 breast, 113%; in the experiment with RXF 393 renal, 104%; in the experiment on SF-268 CNS, 99.3%; in the experiment on SF-295 CNS, 110%; in the experiment with SF-539 CNS, 105%. Moreover, the growth is 96.5% in the experiment on UACC-257 melanoma and 99.9% with M14 melanoma.

Regarding `O=C(/C=C/C12c3ccccc3C(c3ccccc31)C1C(=O)NC(=O)C12)c1ccc(F)cc1` (stereo not given), the growth in the experiment with NCI-H23 lung was 9.23% (active); in the experiment on NCI-H226 lung, 36.9%; in the experiment on NCI-H322M lung it was -4.89% (active); in the experiment on HOP-62 NSCLC it was -45.3% (active); with NCI-H460 lung, 2.15% (active); in the experiment on HOP-92 NSCLC, -30.9% (active). The growth with NCI-H522 lung was 2.09% (active); in the experiment with A549/ATCC NSCLC, 10.6%; in the experiment with 786-0 renal, -9.86% (active); in the experiment with COLO 205 colon, -45.4% (active); in the experiment with DU-145 prostate it was 22.2%; with K-562 leukemia, 6.1% (active). Moreover, the growth in the experiment with MALME-3M melanoma is 20.2%; with MDA-MB-231 breast, 11.9%; with RXF 393 renal, -35.4% (active); in the experiment with SF-268 CNS, 31.3%; in the experiment on SF-295 CNS, 11.5%; in the experiment on SF-539 CNS it was 6.05% (active). For the same compound, the growth with UACC-257 melanoma is 27.3%; in the experiment on M14 melanoma, 10.2%.
